Screens deposited in PubChem by Sanford-Burnham Center for Chemical Genomics.
An excerpt weighted towards active compounds, which were near 2.6% of everything screened.
A3A deaminase – inhibitors of human APOBEC3A DNA deaminase | recombinant A3A, FAM/TAMRA ssDNA deamination fluorescence | inhibition, % at 20 µM | 330,000 compounds, 0.41% hits;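 active means at least 40% inhibition at 20 µM here, with at most 30% in a related deaminase screen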;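 further: plate controls were A3A with DMSO for no effect and wells lacking A3A enzyme for full effect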
eIF4H inh – inhibitors of RNA binding by human eIF4H; Q15056; eIF4H fluorescence polarization binding assay; inhibition, % at 35 µM; 290,000 compounds, 0.94% hits; AID 2012;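 further: calls also rest on retests at 20 µM and on dose response follow-up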
APOBEC3G inh – blocks human APOBEC3G single-stranded DNA deamination; Q9HC16; recombinant A3G, ssDNA deamination FAM/TAMRA fluorescence; inhibition, % at 20 µM; 330,000 compounds, 0.28% hits; AID 493012;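 active means inhibition of at least 40% at 20 µM, with no more than 30% in the related APOBEC3A deaminase screen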;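 further: plate controls were DMSO wells with A3G for no effect and wells lacking A3G enzyme for full effect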
PHOSPHO1 inh – inhibitors of human PHOSPHO1 phosphatase; inhibition, % at 13.3 µM; 290,000 compounds, 1.1% hits; Q8TCT1; AID 1565; recombinant PHOSPHO1, absorbance phosphatase assay; in the data active means inhibition above about 60%
PABP FP inh – PABP-poly(A) binding inhibition | PABP-poly(A) RNA binding, fluorescence polarization | calls only at 35 µM | 290,000 compounds, 1% hits;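 further: calls also rest on retests at 20 µM and on dose response follow-up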
Target sequence (P11940 whole entry, looked up): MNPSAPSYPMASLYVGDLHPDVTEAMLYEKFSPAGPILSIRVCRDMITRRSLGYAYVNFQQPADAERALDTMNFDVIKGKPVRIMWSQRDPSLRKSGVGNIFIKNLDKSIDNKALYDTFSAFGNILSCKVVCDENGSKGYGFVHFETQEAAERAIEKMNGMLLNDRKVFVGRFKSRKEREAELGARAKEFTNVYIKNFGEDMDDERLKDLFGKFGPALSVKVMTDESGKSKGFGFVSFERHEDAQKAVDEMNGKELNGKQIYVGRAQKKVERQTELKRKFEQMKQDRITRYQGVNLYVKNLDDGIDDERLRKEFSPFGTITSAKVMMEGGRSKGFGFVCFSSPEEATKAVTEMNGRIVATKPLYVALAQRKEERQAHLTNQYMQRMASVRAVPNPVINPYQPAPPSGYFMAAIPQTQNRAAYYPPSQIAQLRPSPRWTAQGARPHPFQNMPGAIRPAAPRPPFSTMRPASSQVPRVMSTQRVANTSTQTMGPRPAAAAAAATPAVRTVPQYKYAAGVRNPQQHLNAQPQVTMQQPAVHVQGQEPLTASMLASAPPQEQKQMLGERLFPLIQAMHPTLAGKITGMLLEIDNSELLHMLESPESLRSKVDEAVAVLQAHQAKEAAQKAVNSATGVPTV
MLLE-PAM2 inh – inhibitors of microRNA-mediated deadenylation, human PABP1 MLLE binding; P11940; GST-MLLE / FITC-PAM2 fluorescence polarization; inhibition, % at 20 µM; 360,000 compounds, 0.36% hits; AID 588489; in the data active means inhibition above about 35%, passing the limit was not always enough;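 further: plate controls were DMSO wells with GST-MLLE for no effect and wells lacking GST-MLLE protein for full effect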
An asterisk follows results filed as active; i = inactive; ? = inconclusive; . = no result shown; + = active, no number. Unless noted, how the calls were made is not given here.

SMILES	A3A deaminase	eIF4H inh	APOBEC3G inh	PHOSPHO1 inh	PABP FP inh	MLLE-PAM2 inh
COCCCNC(=S)Nc1ccc(C)cc1	-4	-8	-1	17	i	-31
CCNC(=S)NS(=O)(=O)c1ccc(CC)cc1	-3	-10	-2	-3	i	33
CCOc1ccc(/C=N/NC(=O)CN2CCCCC2)cc1OCC	3	0	7	35	i	-3
Cc1ccc(C2=NNC(C(O)C(O)C(O)CO)S2)cc1 (centres undefined)	-2	-2	-6	84*	i	12
CC1CC(C)CN(C(=O)CCc2ccccc2)C1 (centres undefined)	-3	+	-5	47	i	1
COC(=O)C1=C(C)N(c2ccc(OC)c(OC)c2)C(=O)/C1=C\c1cccs1	4	0	-1	23	i	-16
CCC(C(=O)NCCC(C)C)n1ccc2cc(S(=O)(=O)N3CCCCC3)ccc21 (centres undefined)	1	-8	5	63*	i	-6
CCC(=O)/C=C1\Sc2ccc(OC)cc2N1CC	0	-9	-2	28	i	38
S=c1nc(-c2ccc(Cl)cc2)[nH][nH]1	-8	-8	10	28	i	21
Nc1nc2c(ncn2[C@@H]2O[C@H](CNC(=O)[C@H](N)C3CCCCC3)[C@@H](O)[C@H]2O)c(=O)[nH]1	.	.	.	.	.	-2
O=C(NC1CCCCC1)C(c1ccc(O)cc1)N(CC1CCCO1)C(=O)C1COc2ccccc2O1 (centres undefined)	4	1	-9	4	i	8
CCOc1ccccc1NC(=O)c1cccc(NC(=O)C(C)C)c1	0	-5	-4	61*	i	-20
CC1CN(C(=S)c2cccc([N+](=O)[O-])c2)CC(C)O1 (centres undefined)	0	-1	21	-11	i	39*
CCOc1ccc(-n2cc(-c3ccccc3)c3c(=S)nc[nH]c32)cc1	-7	6	0	-13	i	39*
CC(=O)Nc1ccc(S(=O)(=O)NCc2ccc3c(c2)cc(C)n3C)cc1	0	55*	2	3	+	50
CCOc1ccccc1NC(=S)NNS(=O)(=O)c1c(C)cc(C)cc1C	3	0	-3	-4	i	41*
CC(C)NC(=O)CN1CCC(c2nc3ccccc3[nH]2)CC1	-4	-2	-8	-26	i	-9
CCOc1ccc(Nc2cc(Nc3ccccc3OCC)nc(C=C(C#N)C#N)n2)cc1	-5	-4	-11	37	+	-6
Cc1ccc(S(=O)(=O)Nc2cccc(C(=O)NCCCn3ccnc3)c2)cc1F	-3	.	-10	.	.	-6
Cc1ccc(C)c(N2C(=O)CC(Cc3ccccc3)C2=O)c1 (centres undefined)	-5	-6	-8	18	i	-5
O=C(Nc1ccc(Br)cc1)c1cc([N+](=O)[O-])cc([N+](=O)[O-])c1	-5	9	-5	36	i	9
COc1ccccc1C(=O)N/C(=C/c1ccco1)C(=O)Nc1cccc(C(=O)O)c1	8	67*	3	2	+	-21
Fc1ccc(/C=N/n2c(-c3cccs3)n[nH]c2=S)cc1	-3	-3	32	71*	i	-44
Cc1cccc(OCc2nnc(SCC(=O)c3cccs3)n2C)c1C	-1	-7	-3	76*	i	-98
COc1ccc(C(=O)Nc2ccc(C3CC3(Cl)Cl)cc2)cc1 (centres undefined)	5	8	1	71*	i	9
SMILES	A3A deaminase	eIF4H inh	APOBEC3G inh	PHOSPHO1 inh	PABP FP inh	MLLE-PAM2 inh
O=C(O)CN1C(=O)C2C3CC(C2C1=O)C1C(c2ccc(F)cc2)c2sc(=O)[nH]c2SC31 (centres undefined)	-3	8	-6	16	i	39*
COc1ccc(-c2cn3cccnc3n2)cc1NC(=O)c1cc(OC)c(OC)c(OC)c1	-5	+	-8	40	+	6
CC1CC=C2C(C#N)=C(N)C(C#N)(C#N)C(c3cccs3)C2C1 (centres undefined)	-3	123*	-4	10	+	80
CCCC(=O)Oc1ccc(-c2nccc(C(OC)OC)n2)cc1	-2	-2	-9	-1	i	10
CCCCCC(=O)Nc1nc(C)c(-c2csc(Nc3ccccc3OC)n2)s1	-4	-5	-5	74*	i	10
CCN(CC(=O)NCc1cccs1)C(=O)c1ccc(-c2ccc(F)cc2)o1	2	.	-5	.	.	-1
O=C(Cn1cnc2sc3c(c2c1=O)CCCC3)NCC(=O)Nc1ccc(F)cc1F	3	-4	3	65*	i	14
OCc1ccccc1N=Cc1cccnc1	-6	-10	-10	35	i	-6
CCCN1C(=O)/C(=c2\sc3nc(=O)c(Cc4ccc(C)cc4)nn3c2=O)c2ccccc21	-4	3	-4	35	i	35
CC(C)(C)c1ccc(NC(=O)c2ccccc2)c([N+](=O)[O-])c1	2	2	-7	35	i	-1
Cc1cc(NC(=O)CSc2nnc(-c3ccc([N+](=O)[O-])cc3)o2)no1	5	0	3	68*	i	-10
O=C(CN1C(=O)S/C(=C\c2ccccc2)C1=O)NCCCn1ccnc1	-1	-2	-2	37	i	43*
COc1ccc(NC(=O)C2CCC(CNc3c(N4CCOCC4)c(=O)c3=O)CC2)cc1Cl (centres undefined)	-2	6	-6	27	i	10
CCCN(CCC)C(=O)c1ccc2c(=O)n(Cc3ccco3)c(=S)[nH]c2c1	-4	-3	-9	42	i	-74
Cc1ccc(NC(=O)CN2C(=O)N/C(=C\c3cccn3-c3cccc(C(=O)O)c3)C2=O)cc1	95	99*	56	-27	+	2
CC1CC1C(=O)OCC(=O)Nc1cccc([N+](=O)[O-])c1 (centres undefined)	20	?	-1	9	+	-1
COc1ccccc1NC(=O)C1=C(C)NC(=O)NC1c1cc(C)cs1 (centres undefined)	-3	1	-8	3	+	-3
CN(C)c1nc(=S)nc(NCc2ccccc2)[nH]1	-10	-2	-5	-3	i	33
CN(C)C(CNc1ccc([N+](=O)[O-])cc1C#N)c1ccccc1 (centres undefined)	3	-9	-1	-18	i	1
COc1ccc(N(CC(=O)Nc2cc(Cl)ccc2C)S(=O)(=O)c2c(C)n[nH]c2C)cc1	-2	-5	3	7	i	-14
CC(C)C[C@H](NC(=O)C1CC(=O)N(c2ccc3c(c2)OCO3)C1)C(=O)NC1CCCC1 (some centres undefined)	-1	?	-5	70*	?	33
CC1=C(C(=O)N2CCOCC2)CC(CC(=O)NCc2cccs2)C(=O)N1Cc1ccc(F)cc1 (centres undefined)	.	.	.	.	.	-9
